# Screening results as filed in PubChem BioAssay.
# Shown is part of a subset that was picked to be rich in hits.
# Giardia FBPA inh = qHTS Assay for Inhibitors of Fructose-1,6-bisphosphate Aldolase from Giardia Lamblia; purified Giardia FBPA; A8B2U2; Potency, µM (top dose mostly 59.6 µM), without a hit: at the top dose activity, negative = inhibition, usual class: inhibitors; hit rate 0.71% among 290,000; further: potency means the concentration at half of the fitted maximal effect; on the % scale 0 is the no-effect control and ±100 the full control effect; nearly all actives have a fitted effect of over 55% in size
#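 40 nM FBPA preincubated 10 min at RT with compound (up to 57.5 uM final), then substrate plus GAPDH/TPI/NAD/arsenate coupling and diaphorase/resazurin added. Fluorescence read after 20 min at RT, 525/598 nm.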
# Tb PYK inh = qHTS of Trypanosoma Brucei Inhibitors. Potency, µM (series often up to 76.8 µM), for the others: top-dose activity, negative = inhibition, most hits filed as inhibitors. AID 624173, 2012. hit rate 0.12% among 410,000. TbPYK enzyme, Kinase-Glo Plus ATP luminescence, 45 min. pyruvate kinase (Trypanosoma brucei), Q57TT1; further: potency means the concentration at half of the fitted maximal effect; on the % scale 0 is the no-effect control and ±100 the full control effect; nearly all actives have a fitted effect of over 50% in size
#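 Screened from lowest to highest concentration, compounds were pinned into TbPYK/substrate mixtures, and ADP (130 uM final) was added. Plates sat at room temperature for 45 min prior to Kinase-Glo Plus detection by luminescence.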
# Cycloheximide cs = Cycloheximide Counterscreen for Small Molecule Inhibitors of Shiga Toxin | cell reporter, cycloheximide protein synthesis inhibition counterscreen | hit rate 12% among 300,000 | AID 2314, 2010 | max response, %; in the data active means max response mostly above about 13%, no sharp cut-off; inactive means mostly below about 14%; further: read at 38.3 µM for the half of the compounds with a filed dose; 0% is about no effect
# LmPK inhibitor = qHTS Assay for Inhibitors of Leishmania Mexicana Pyruvate Kinase (LmPK); Q27686; purified LmPK, Kinase-Glo ATP luminescence, 1 h; Potency, µM (top dose mostly 57.5 µM), for inactives: top-dose activity change, negative = inhibition, most hits filed as inhibitors; hit rate 0.37% among 290,000; AID 1721, 2009; further: potency means the concentration at half of the fitted maximal effect; on the % scale 0 is the no-effect control and ±100 the full control effect
# Target sequence (Q27686 whole entry, looked up): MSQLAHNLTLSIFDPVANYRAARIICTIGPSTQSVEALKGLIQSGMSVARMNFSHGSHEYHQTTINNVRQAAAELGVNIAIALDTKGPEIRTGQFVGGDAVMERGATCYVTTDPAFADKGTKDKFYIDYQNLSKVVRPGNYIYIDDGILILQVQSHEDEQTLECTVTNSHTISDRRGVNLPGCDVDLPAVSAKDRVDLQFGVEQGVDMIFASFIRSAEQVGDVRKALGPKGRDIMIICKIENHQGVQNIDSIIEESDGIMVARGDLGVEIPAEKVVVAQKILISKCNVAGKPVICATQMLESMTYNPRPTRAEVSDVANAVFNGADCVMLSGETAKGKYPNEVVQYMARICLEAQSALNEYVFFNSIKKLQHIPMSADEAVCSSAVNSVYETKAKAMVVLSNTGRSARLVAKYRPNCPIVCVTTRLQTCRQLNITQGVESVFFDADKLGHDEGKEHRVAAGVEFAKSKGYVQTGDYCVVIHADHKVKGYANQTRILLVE
#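 Purified LmPK (0.1 nM) converted ADP (0.1 mM) to ATP with PEP (0.5 mM) in imidazole buffer pH 7.2 with KCl and MgCl2, 1 h at room temperature. ATP was read by Kinase-Glo luminescence; data normalized to uninhibited and no-enzyme controls.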
# RE007 growth inh = qHTS Assay for Inhibitors of the HIV-1 protein Vpr; S. pombe RE007 Vpr strain, BacTiter-Glo ATP luminescence, 24 h; Potency, µM (highest dose often 92.2 µM), inactives show top-dose activity change, negative = less growth, usual class: inhibitors; hit rate 0.21% among 360,000; AID 651644, 2012; active means well fitted falling curve with a large enough effect; inconclusive means small, poorly fitted or top-dose-only effect; inactive means no such curve, though single readings can be large or run the other way; further: potency means the concentration at half of the fitted maximal effect; on the % scale 0 is the no-effect control and ±100 the full control effect; nearly all actives have a fitted effect of over 50% in size
#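 Fission yeast RE007 carrying one integrated HIV-1 vpr copy, seeded at OD 0.01 in PMG+AL medium with 23 nL pinned compound. Grown 24 h at 30 degrees; viability read by BacTiter-Glo luminescence after 5 min.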
# Shiga inhibitor = A qHTS for Small Molecule Inhibitors of Shiga Toxin; hit rate 9.2% among 290,000; Vero cells, Shiga toxin protein synthesis inhibition reporter; inhibition, % at 38.7 µM; AID 2315, 2010; in the data active means inhibition mostly above about 28%, no sharp cut-off; inactive means mostly below about 43%; further: 0% is about no effect
# * hit, by the source's call; ? = inconclusive; . = no result given; + = active, no number; [ ] = another dose, or the depositor's remark. Unless noted, the call rests on the fitted dose curve; in most records, active means well fitted curve in the direction sought with a large enough effect; inconclusive means small, poorly fitted or top-dose-only effect, or another doubt; inactive means no such curve, though single readings can be large; an effect the other way counts as inactive or inconclusive.
SMILES,Giardia FBPA inh,Tb PYK inh,Cycloheximide cs,LmPK inhibitor,RE007 growth inh,Shiga inhibitor
Cc1cccc(NC(=O)C(=O)NCCc2sc(-c3ccccc3)nc2C)c1C,.,-2%,.,.,.,.
COc1ccc(-n2c(C)cc(C(=O)CCl)c2C)cc1,1%,-2%,11,-7%,-48%,-6
Cc1onc(-c2ccncc2)c1C(=O)O,1%,1%,27*,-5%,13%,55*
CCN(CC(=O)Nc1ccc2c(c1)OCCO2)C(=O)/C=C/c1ccc(F)cc1,-2%,3%,29,3%,8%,34
c1ccc(CC2CCN(c3nc4ccccc4n4nnnc34)CC2)cc1,1%,5%,8.5*,2%,-4%,17
CN(CC(=O)Nc1ccccc1C(F)(F)F)C(=O)c1cccc(-n2cccc2)c1,.,-12%,.,.,-21%,.
COc1ccc(CNC(=O)C(CCSC)NS(=O)(=O)c2ccc3c(c2)oc(=O)n3C)cc1 (stereo not given),.,0%,.,.,.,.
CCOC(=O)C1C(=O)C=C(Nc2ccccc2F)CC1c1ccccc1 (stereo not given),2%,-9%,46*,-1%,-5%,54*
Cc1ccc(NC(=O)/C(Cl)=C/c2ccccc2)cc1C,-2%,-8%,45*,-21%,.,95*
CS(=O)(=O)c1ccc(S(=O)(=O)N2CCN(C(=O)C(O)c3ccccc3)CC2)cc1 (stereo not given),.,.,.,.,-5%,.
COc1cccc(/C=N/Nc2nc(Nc3ccccc3)nc(-n3nc(C)cc3C)n2)c1O,-8%,-8%,44*,-1%,2%,31*
COc1ccccc1/C=N\Nc1ccccc1[N+](=O)[O-],0%,-12%,49*,-14%,0%,73*
COc1ccccc1OCCC(=O)OCC(=O)Nc1ccc2c(c1)OCCO2,.,3%,.,.,-17%,.
Clc1ccc(Nc2ncnc3c2cnn3-c2ccccc2)cc1,?,1%,42*,2%,0%,58*
CCc1ccc(NC(=O)C2(C)Cc3ccccc3C(=O)O2)cc1 (stereo not given),-8%,2%,26*,6%,4%,41*
COc1ccc(/C=C/C(=O)N2CCN(C)CC2)cc1S(=O)(=O)N1CCCCC1,6%,0%,-4,2%,0%,-21
COc1cc(Cl)cc(/C=C/c2ccc3ccccc3n2)c1OC(C)=O,-5%,-7%,84*,-2%,2%,97*
Cc1ccccc1OCC(=O)Nc1ccncc1,14%,2%,2,-1%,9%,40
CC(=O)NC(Cc1ccccc1)c1ccc2c(c1)OCCCO2 (stereo not given),-1%,-6%,11,0%,19%,+
CN(CCC1CCCCO1)C(=O)CCc1nnc(C2CCCCC2)o1 (stereo not given),0%,3%,31*,2%,17%,40*
COc1ccc(-c2nnc(SCc3csc(N)n3)n2C)cc1,0%,-6%,-4,-1%,-10%,-17
CCOC(=O)Cn1cc(Cl)cc(C(=O)Nc2ccccc2)c1=O,6%,-3%,-1,1%,-19%,4
Clc1cc(Cl)cc(Nc2ncnc(-n3cccc3)n2)c1,7%,0%,-1,1%,-6%,-16
Cc1noc(C)c1C(=O)Nc1ccc(F)cc1F,1%,-5%,7,-1%,10%,-9
Cc1n[nH]c(C)c1N1C(=O)c2cccc3c(N4CCCCCC4)ccc(c23)C1=O,-3%,2%,1,2%,15%,-19
SMILES,Giardia FBPA inh,Tb PYK inh,Cycloheximide cs,LmPK inhibitor,RE007 growth inh,Shiga inhibitor
O=[N+]([O-])c1cccc(/C=N/N2CCN(c3ccccn3)CC2)c1,-5%,-5%,15*,-6%,10%,1
Cc1nnc(NC(=O)Nc2cccc(Cl)c2)s1,7%,-11%,51*,-2%,-8%,80*
CC(=O)c1ccc(N2CCN(C(=O)c3cccs3)CC2)c(F)c1,11%,0%,16*,-3%,-20%,16
Fc1ccc(Oc2nc(-c3ccccn3)nc3ccccc23)cc1,-1%,2%,51*,-7%,-10%,67*
CSCCC(NS(=O)(=O)c1cccc(C(F)(F)F)c1)C(=O)Nc1ccccc1N1CCCC1 (stereo not given),.,-1%,.,.,3%,.
Cc1c(N=Cc2c(O)n(C)c(=O)[nH]c2=O)c(=O)n(-c2ccccc2)n1C,3%,0%,1,5%,-2%,-6
COc1ccccc1-c1cnc(C(O)c2cccc(CN3CCCCC3)c2)[nH]1 (stereo not given),.,1%,.,.,-12%,.
Cc1ccc(C(=O)N/N=C/c2cccc(OC(=O)/C=C/c3ccco3)c2)cn1,-12%,-4%,33*,7%,-6%,86*
CCN1CCN(C(c2cccc(Cl)c2)c2c(O)cc(C)n(CCOC)c2=O)CC1 (stereo not given),.,-7%,.,.,.,.
CCOc1ccc(N/C(C)=C\C(=O)c2ccc3c(c2)OCCO3)cc1,13%,5%,50*,1%,3%,86*
O=C(N/N=C/c1cccnc1)c1ccccc1Br,2%,-13%,12,4%,1%,47
CC(C)CCNC(=O)C1CC(c2cccc(F)c2)=NO1 (stereo not given),7%,3%,1,-1%,-10%,-3
CCC(=O)Nc1ccc(N2CCN(C(=O)c3ccco3)CC2)c(Cl)c1,1%,0%,10,-4%,12%,11
CC1CC(C)CN(C(=O)c2ccc3c(c2)OCCO3)C1 (stereo not given),.,1%,.,.,12%,.
COCCn1c(=NC(=O)C(C)(C)C)sc2cc([N+](=O)[O-])ccc21,0%,1%,19*,-1%,2%,9
O=C(NC(=S)Nc1ccc(N2CCOCC2)cc1)c1ccco1,?,-15%,32*,-4%,.,43*
CCN(CC)S(=O)(=O)c1ccc(C(=O)NCC(=O)NCc2ccc3c(c2)OCO3)cc1,.,-5%,.,.,3%,.
Cc1ccc2c(c1)NC(=O)CC(c1ccccc1)=N2,3%,2%,40*,3%,-7%,63*
CSc1cccc(NC(=O)c2cnccn2)c1,0%,-5%,31*,-9%,-12%,39
CC(C)CNC(=O)C1C(=O)Nc2ccccc2C(=O)N1C(C)(C)C (stereo not given),.,.,.,.,9%,.
COc1cccc(C=NNc2ccc([N+](=O)[O-])cn2)c1OC,.,-14%,.,.,-4%,.
CC(=O)c1c(C)[nH]c(C(=O)Nc2nc(-c3ccc(Cl)cc3)cs2)c1C,-8%,-2%,0,-1%,2%,5
Nc1ccc(Cl)cc1,.,-3%[157 µM],.,.,.,.
COc1ccc(OC)c(Nc2nc(=O)c3cccnc3s2)c1,?,35µM*,4,2%,-3%,7
Cc1ccc(S(=O)(=O)N[C@H](C(=O)OCC(=O)NC(=O)Nc2ccc3c(c2)OCCO3)C(C)C)cc1,-12%,-12%,19*,-3%,-5%,14
